{
  "source": "PubChem BioAssay AID1851",
  "about": "(National Center for Advancing Translational Sciences (NCATS), 2009)",
  "note": "About 4,000 (25%) of roughly 16,000 compounds were called active. About 26% were inconclusive and are not listed. Calls come from the whole dose curve; as a rule, active = well fitted curve in the direction sought with a large enough effect; inconclusive = small, poorly fitted or top-dose-only effect, or effect the other way; inactive = no such curve, though single readings can be large or run the other way. Only a sample is shown. % is set by controls: 0 for no effect and ±100 for the full control effect.",
  "data": [
    {"molecular_target": "Cytochrome P450 2C9 (Homo sapiens) (UniProt P11712)", "sequence (P11712 whole entry, looked up)": "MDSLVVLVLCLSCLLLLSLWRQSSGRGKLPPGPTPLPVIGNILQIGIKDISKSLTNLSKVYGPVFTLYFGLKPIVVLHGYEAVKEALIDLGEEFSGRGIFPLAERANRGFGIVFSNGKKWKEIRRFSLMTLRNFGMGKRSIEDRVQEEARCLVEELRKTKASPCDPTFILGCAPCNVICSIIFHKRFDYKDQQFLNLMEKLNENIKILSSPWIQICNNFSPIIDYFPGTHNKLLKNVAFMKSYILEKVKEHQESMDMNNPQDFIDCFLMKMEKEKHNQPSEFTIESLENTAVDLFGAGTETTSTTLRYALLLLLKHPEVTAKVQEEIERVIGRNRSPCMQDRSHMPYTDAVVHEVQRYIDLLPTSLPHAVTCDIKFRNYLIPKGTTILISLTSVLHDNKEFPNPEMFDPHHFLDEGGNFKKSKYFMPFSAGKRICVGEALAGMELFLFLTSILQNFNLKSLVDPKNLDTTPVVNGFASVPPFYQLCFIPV", "assay": "Cytochrome panel assay with activity outcomes", "details": "recombinant CYP, pro-luciferin dealkylation, luminescence, p450-cyp2c9; series mostly up to 57.1 µM; activity, negative = inhibition: at the top concentration", "values": [
      {"smiles": "COc1ccc(-c2oc3ccccc3c(=O)c2OC(=O)c2ccc(C)cc2)cc1", "AC50": "1.26 µM (active)"},
      {"smiles": "O=C(NNC(=O)c1ccncc1)c1ccncc1", "activity, negative = inhibition": "0.511% [at 11.4 µM] (inactive)"},
      {"smiles": "Clc1ccc2c(NCCNc3ccnc4cc(Cl)ccc34)ccnc2c1", "activity, negative = inhibition": "-3.79% [at 11.4 µM] (inactive)"},
      {"smiles": "O=C(O)C[C@@H]1CCCc2ccccc2[C@H]1O", "activity, negative = inhibition": "11.1% (inactive)"},
      {"smiles": "COc1ccc(S(=O)(=O)NCc2ccc(C(=O)N3CCN(c4ccccn4)CC3)cc2)cc1", "AC50": "3.98 µM (active)"},
      {"smiles": "CCOc1ncnc2c1oc1nc(CC(C)C)c3c(c12)CC(C)(C)OC3", "AC50": "20 µM (active)"},
      {"smiles": "CCOC(=O)C1CCCN(S(=O)(=O)c2ccccc2)C1", "note": "(stereo not drawn)", "activity, negative = inhibition": "29.1% (inactive)"},
      {"smiles": "CN1CCN(CN2C(=O)C3C4C=CC(C3C2=O)C2C3C(=O)N(CN5CCN(C)CC5)C(=O)C3C42)CC1", "note": "(stereo not drawn)", "activity, negative = inhibition": "-2.91% [at 11.4 µM] (inactive)"},
      {"smiles": "COc1ccc2[nH]cc(CCNc3ccnc(-c4ccc(N(C)C)cc4)n3)c2c1", "activity, negative = inhibition": "-7.16% [at 2.29 µM] (inactive)"},
      {"smiles": "CC(C)CNC(=S)N1CCN(C)CC1", "activity, negative = inhibition": "-15.7% (inactive)"},
      {"smiles": "CCCS(=O)(=O)N1CCN(CC2CC=CCC2)CC1", "note": "(stereo not drawn)", "activity, negative = inhibition": "-43.6% (inactive)"},
      {"smiles": "COc1ncc2nc(CCc3ccccc3)c(=O)n(C3CC3)c2n1", "AC50": "15.8 µM (active)"},
      {"smiles": "O=C(OCc1nc2ccccc2s1)c1ccc(Br)s1", "AC50": "4.47 µM (active)"},
      {"smiles": "NC(=O)CN1CCOCCOCCOCCOCCOCC1", "activity, negative = inhibition": "-26.1% (inactive)"},
      {"smiles": "COc1cccc(-c2cc(N(C)Cc3ccco3)ncn2)c1", "activity, negative = inhibition": "-6.29% [at 2.29 µM] (inactive)"},
      {"smiles": "Cc1cc(C)nc(Nc2n[nH]c(COc3ccc4ccccc4c3)n2)n1", "activity, negative = inhibition": "-13.6% (inactive)"},
      {"smiles": "Cc1noc(C)c1-c1cncnc1N1CCN(C)CC1", "activity, negative = inhibition": "15.2% [at 2.29 µM] (inactive)"},
      {"smiles": "C=CC1=C[C@@H](O)C2OC2C12OCCCO2", "note": "(stereo partly drawn)", "activity, negative = inhibition": "12.2% [at 11.4 µM] (inactive)"},
      {"smiles": "CC(=O)NNC(=O)CCC(=O)Nc1ccccc1", "activity, negative = inhibition": "-2.97% (inactive)"},
      {"smiles": "Cc1cccc(C)c1NC(=O)C[N+](C)(C)C", "activity, negative = inhibition": "-10.4% (inactive)"},
      {"smiles": "CCCCOC(=O)NS(=O)(=O)c1sc(CC(C)C)cc1-c1ccc(Cn2c(CC)nc3c(C)cc(C)nc32)cc1", "AC50": "12.6 µM (active)"},
      {"smiles": "C=CCC(NCc1ccco1)c1ccc(OC)cc1", "note": "(stereo not drawn)", "activity, negative = inhibition": "-46.1% (inactive)"},
      {"smiles": "Nc1ccc(N(c2ccccc2)c2ccc(N)cc2)cc1", "AC50": "7.08 µM (active)"},
      {"smiles": "NS(=O)(=O)c1ccc(N=Nc2cc3ccccc3c(C(=O)O)c2O)cc1", "activity, negative = inhibition": "-1.93% [at 11.4 µM] (inactive)"},
      {"smiles": "O=C(O)C(=O)/C=C(\\O)c1ccc(Br)cc1", "activity, negative = inhibition": "-19.1% [at 11.4 µM] (inactive)"},
      {"smiles": "O=C1c2ccccc2C2=Nc3ccccc3SC(c3ccccc3F)C12", "note": "(stereo not drawn)", "AC50": "0.0891 µM (active)"},
      {"smiles": "CN(Cc1ccco1)c1nc(-c2cccnc2)nc2ccccc12", "activity, negative = inhibition": "-8.92% [at 2.29 µM] (inactive)"},
      {"smiles": "COc1cccc(OC)c1OCCCCN1CCCC1", "activity, negative = inhibition": "7.15% (inactive)"},
      {"smiles": "Cc1ccc(C)c(N(CC(=O)NC2CCCC2)C(=O)c2cc3cc4cccc(C)c4nc3s2)c1", "AC50": "0.447 µM (active)"},
      {"smiles": "OC[C@H]1O[C@H](n2cnc3c(NC4CCCC4)nc(Cl)nc32)[C@@H](O)[C@@H]1O", "activity, negative = inhibition": "-9.28% (inactive)"},
      {"smiles": "CS(=O)(=O)Nc1cccc(-c2nccc(-n3ccnc3)n2)c1", "activity, negative = inhibition": "-8.16% [at 2.29 µM] (inactive)"},
      {"smiles": "COc1ccc([C@@H]2CC(=O)c3c(O)cc(O)cc3O2)cc1O", "AC50": "10 µM (active)"},
      {"smiles": "CC(=O)N1CCC2(CCN(Cc3nccs3)CC2)CC1", "activity, negative = inhibition": "-7.1% (inactive)"},
      {"smiles": "CCOCC(=O)Nc1cc(C(=O)Nc2cccc(C)c2C)ccc1Cl", "activity, negative = inhibition": "9.34% (inactive)"},
      {"smiles": "Cc1nc2cnc(Nc3ccccc3)nc2n(Cc2cccs2)c1=O", "AC50": "inactive"},
      {"smiles": "CCOc1ccc(C(=O)Nc2ccc(Cl)cn2)cc1Cl", "activity, negative = inhibition": "8.6% (inactive)"},
      {"smiles": "Cc1cc(C)nc(Nc2ncc(O)n2-c2ccccc2)n1", "activity, negative = inhibition": "-5.7% (inactive)"},
      {"smiles": "COc1ccc(CCn2c(=N)c(C(=O)NCc3ccco3)cc3c(=O)n4ccccc4nc32)cc1", "AC50": "20 µM (active)"},
      {"smiles": "COc1ccc(-n2c(=O)cnc3cnc(OC)nc32)cc1", "activity, negative = inhibition": "25.6% (inactive)"},
      {"smiles": "COc1ncc2nc(CCc3ccccc3)c(=O)n(C)c2n1", "activity, negative = inhibition": "-24.3% (inactive)"},
      {"smiles": "CC(C)(SCc1ccccc1)[C@H](N)C(=O)O", "activity, negative = inhibition": "-5.67% [at 11.4 µM] (inactive)"},
      {"smiles": "Cc1nc2c(O)cccc2c(=O)[nH]1", "AC50": "3.98 µM (active)"},
      {"smiles": "COc1ccccc1CN1CCCC2(CCN(C(=O)c3cnccn3)CC2)C1", "activity, negative = inhibition": "13.5% (inactive)"},
      {"smiles": "CC(C)N(Cc1ccccc1)S(=O)(=O)c1n[nH]c(C(C)(C)C)n1", "AC50": "3.98 µM (active)"},
      {"smiles": "CCCN1CNC(=S)N(c2cccc(C)c2C)C1", "AC50": "inactive"},
      {"smiles": "O=c1cnc2cnc(Oc3ccccc3)nc2n1Cc1cccs1", "AC50": "25.1 µM (active)"},
      {"smiles": "CS(=O)(=O)Nc1cccc(-c2cncnc2Nc2ccc(F)cc2)c1", "activity, negative = inhibition": "-8.15% [at 2.29 µM] (inactive)"},
      {"smiles": "COc1ccc(C(=O)N2CCC[C@@]3(CCN(CC(C)C)C3)C2)cc1", "activity, negative = inhibition": "1.28% (inactive)"}
    ]}
  ]
}
